VDR inh = inhibitors of human vitamin D receptor. Potency, µM, inactives show max response, negative = inhibition, hits mostly inhibitors. VDR-SRC2-3 peptide fluorescence polarization, 2 h. AID 504847. 400,000 tested, 0.93% active
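Fluorescence polarization assay measuring small-molecule disruption of VDR binding to the coregulator peptide SRC2-3. Compounds were pin-transferred (23 nl) into the reagent mix and incubated 2 h at room temperature before reading.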
PLK1 PBD inh = blocks phosphopeptide binding to human PLK1 polo-box domain; 360,000 tested, 2.8% active; Potency, µM, without a hit: max response, negative = inhibition, actives largely listed as inhibitors; Plk1 PBD binding of FITC phosphopeptide, fluorescence polarization; AID 720504; P53350; further: series mostly up to about 57 µM; nearly all actives have a fitted effect of over 65% in size
TDP1 cell noCPT = qHTS for Inhibitors of human tyrosyl-DNA phosphodiesterase 1 (TDP1): qHTS in cells in absence of CPT | DT40 Tdp1-/- hTDP1 cells, no CPT, ATP luminescence, 48 h | Potency, µM (doses to about 46.2 µM), for the others: top-dose activity change, negative = growth inhibition, actives largely listed as inhibitors | 420,000 tested, 15% active; further: nearly all actives have a fitted effect of over 55% in size
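No-CPT arm: Tdp1-/-;hTDP1 DT40 cells (400/well) plus compounds, incubated ≥48 hr at 37 °C. Readout CellTiter-Glo luminescence.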
KAT2A inh = GCN5L2 (KAT2A) acetyltransferase inhibition; Q92830; GCN5L2 HAT assay, ThioGlo1 CoA-SH fluorescence; Potency, µM (top dose mostly 58.9 µM), inactives show at the highest dose activity change, negative = inhibition, usual class: inhibitors; 390,000 tested, 0.21% active; AID 504327
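GCN5L2 (20nM final) in 50mM HEPES, 0.1mM EDTA pH 7.5, 0.01% Tween-20 was preincubated 15 min at room temperature with compound, then given ThioGlo1 (50uM), H3(1-25) peptide (75uM) and acetyl-CoA (70uM); CoA-thiol fluorescence (Ex340/Em540) was read at 0 and 20 min.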
DT40 TDP1 CPT = DT40-hTDP1 cell growth loss with CPT; chicken DT40 Tdp1-/-;hTDP1 cells + 20 nM CPT, ATP luminescence, 48 h; Potency, µM (highest dose often 46.2 µM), inactives show at the top dose activity change, negative = growth inhibition, actives largely listed as inhibitors; 420,000 tested, 12% active; AID 686979; further: nearly all actives have a fitted effect of over 55% in size
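Chicken DT40 Tdp1-/- cells complemented with human TDP1, 400 cells/well, exposed to compounds plus 20 nM camptothecin for at least 48 h at 37 C; viability read as ATP content by CellTiter-Glo luminescence.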
TDP1 block = inhibitors of human tyrosyl-DNA phosphodiesterase TDP1; Q9NUW8; recombinant TDP1, AlphaScreen DNA substrate cleavage; Potency, µM (doses to about 130 µM), inactives show at the top dose activity change, negative = inhibition, actives largely listed as inhibitors; 350,000 tested, 0.28% active; AID 485290; further: nearly all actives have a fitted effect of over 40% in size
Target sequence (Q9NUW8 whole entry, looked up): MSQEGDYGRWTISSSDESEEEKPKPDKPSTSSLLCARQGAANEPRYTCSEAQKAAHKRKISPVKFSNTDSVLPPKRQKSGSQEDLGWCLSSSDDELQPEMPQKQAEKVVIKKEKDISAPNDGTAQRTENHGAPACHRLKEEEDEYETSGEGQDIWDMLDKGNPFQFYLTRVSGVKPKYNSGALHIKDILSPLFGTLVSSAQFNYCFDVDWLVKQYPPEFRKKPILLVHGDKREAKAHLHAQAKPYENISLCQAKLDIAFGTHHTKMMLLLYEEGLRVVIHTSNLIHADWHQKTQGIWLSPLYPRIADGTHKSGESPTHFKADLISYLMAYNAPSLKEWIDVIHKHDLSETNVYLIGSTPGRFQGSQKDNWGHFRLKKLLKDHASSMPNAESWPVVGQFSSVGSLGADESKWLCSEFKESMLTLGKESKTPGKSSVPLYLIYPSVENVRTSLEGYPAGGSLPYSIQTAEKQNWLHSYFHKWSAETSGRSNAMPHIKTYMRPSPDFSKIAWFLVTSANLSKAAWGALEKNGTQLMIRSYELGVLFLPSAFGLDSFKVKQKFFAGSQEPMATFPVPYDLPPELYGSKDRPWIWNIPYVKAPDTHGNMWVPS
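Compounds were preincubated with Tdp1 (1 nM final) for 15 min at room temperature before substrate (15 nM final) started a 5 min reaction; beads (10 ug/ml final) were then added for 10 min before AlphaScreen detection.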
Numbers without * were called inactive; ? = inconclusive; . = no result shown; [ ] = remark or other dose. Most compounds without a hit are left out; they make up all but 18% or so of the library. The call rests on the fitted dose curve; in most records, active means well fitted curve in the direction sought with a large enough effect; inconclusive means small, poorly fitted or top-dose-only effect, or another doubt; inactive means no such curve, though single readings can be large; an effect the other way counts as inactive or inconclusive. On the % scale 0 is the no-effect control and ±100 the full control effect; potency means the concentration at half of the fitted maximal effect.

SMILES	VDR inh	PLK1 PBD inh	TDP1 cell noCPT	KAT2A inh	DT40 TDP1 CPT	TDP1 block
CCN(C(=O)c1cc2c(=O)[nH]c3ccc(C)cc3c2s1)c1cccc(C)c1	-14%	3%	18µM*	3%	?	-2%
CCN(CC)C(=O)Cn1c(=O)nc(-c2ccccc2F)c2cc(Cl)ccc21	11%	.	-10%	4%	-8%	9%
COc1ccc(-c2ccc(N(C)C)cc2)cc1C1C2C=CCCC2(C)C(=O)N1Cc1ccccc1 (configuration not stated)	5%	.	.	.	.	23%
COc1ccc(S(=O)(=O)c2nnn(-c3cc(Cl)c(OC)cc3OC)c2C)cc1	-9%	.	-19%	-8%	-4%	-2%
COc1ccc(N2CCN(C(=O)C(=O)c3cc(OC)c4ccccc4c3)CC2)cc1	.	-2%	21µM*	.	23µM*	.
COc1ccc(CNC(=O)COC(=O)c2ccc(Br)cc2)cc1	23%	-21%	-2%	-1%	-18%	7%
CN(c1ccccc1)S(=O)(=O)c1cccc(NC(=O)c2cc(=O)c3ccccc3o2)c1	22%	-11%	12µM*	-12%	16µM*	3%
CCn1cc(C(=O)N(C)c2cc(C)ccc2OC)c2cc(OC)c(OC)cc2c1=O	15%	-9%	-11%	-5%	-17%	.
O=C(Oc1ccc(C(=S)N2CCOCC2)cc1Br)c1cc(Cl)ccc1Cl	-20%	?	-2%	-21%	?	4%
COc1ccc(C(=O)/C=C/c2ccc(O)cc2)c2c1CC(O)C(C)(C)O2 (configuration not stated)	3%	4%	16µM*	-4%	?	5%
CCOC(=O)[C@H]1[C@H]2COc3ccc(Br)cc3[C@H]2N2C(=O)CN(Cc3ccc(Cl)cc3)C(=O)[C@@]12C	-3%	-4%	23µM*	.	?	.
Cc1cc(C)cc(NC(=O)Cn2cc(C(=O)c3ccncc3)c(=O)c3cc(C)c(C)cc32)c1	20%	.	?	-3%	?	7%
CC(C)(C)c1ccc(S(=O)(=O)N2CCC(Oc3ccc(-n4cnnn4)cc3)CC2)cc1	10%	.	10µM*	-4%	?	5%
COc1ccc(-c2cn3c(C)c(C(=O)Nc4ccncc4)sc3n2)cc1	-14%	2%	5.8µM*	-16%	3.7µM*	-3%
Cc1cccc(N2CCN(C(=O)c3[nH]c(C(F)(F)F)nc3-c3ccccc3)CC2)c1C	.	-3%	1.3µM*	.	1.3µM*	.
Cc1cccc(NC(=O)c2c(C)oc3ncn(CC(C)C)c(=O)c23)n1	13%	.	9.2µM*	4%	10µM*	0%
Cc1sc2nc[nH]c(=S)c2c1-c1ccccc1	89µM*	?	?	-6%	?	9%
Cc1ccc(NC(=O)Nc2nnc(SCC(=O)N(C(C)C)C(C)C)s2)cc1	19%	.	16µM*	-3%	18µM*	0%
NCCn1oc(=O)[nH]c1=O	13%	.	0%	-17%	-2%	5%
COc1ccc(OC)c(CNc2ncc(-c3ccc(Cl)cc3)n2C)c1	-12%	.	16µM*	1%	16µM*	5%
O=C(c1ccc(S(=O)(=O)Cc2cc(F)ccc2F)c([N+](=O)[O-])c1)N1CCCC1	?	11µM*	2.9µM*	-4%	3.3µM*	5%
COc1ccc(NC(=O)c2cc(-c3cc(Cl)ccc3C)n[nH]2)c(OC)c1	.	-4%	?	.	?	.
C=CCN1C(=O)C(O)(CC(=O)c2ccc(-n3cccc3)cc2)c2ccccc21 (configuration not stated)	?	-8%	?	-11%	?	11%
CC1=Nc2cc(C(=O)NC3CCCCC3)ccc2Sc2ccc(Cl)cc21	1%	.	1µM*	1%	0.82µM*	3%
O=C(NCc1cccs1)c1ccc(CS(=O)Cc2ccc(Cl)cc2)o1 (configuration not stated)	.	0%	?	.	?	.
SMILES	VDR inh	PLK1 PBD inh	TDP1 cell noCPT	KAT2A inh	DT40 TDP1 CPT	TDP1 block
COc1ccc(CSc2nc(C)[nH]c2[N+](=O)[O-])cc1[N+](=O)[O-]	-15%	-5%	-9%	2%	14%	6%
O=C(CSc1nc2ccc(NC(=O)c3ccccc3C(=O)O)cc2s1)Nc1c(Cl)cccc1Cl	-16%	-19%	6%	-5%	2%	4%[0.0935 µM]
CC(=O)/C=C1\OCc2ccccc21	.	-12%	25%	.	14%	.
Cc1nn(-c2ccccc2)c(Cl)c1/C=N/Nc1nc2ccccc2n1C	6%	4%	15µM*	-6%	26µM*	3%
COc1ccc(CNCc2c(C(=O)O)c(C)n(Cc3ccccc3C)c2C)c(OC)c1	18%	.	?	-2%	?	8%
CCOCc1cn(CC(=O)c2ccc(Cl)cc2)c(C)nc1=N	-10%	-9%	-6%	-3%	-3%	4%
CC(=O)NC(c1cccc(F)c1)c1nc(-c2cc(F)cc(Cl)c2)cs1 (configuration not stated)	.	-11%	-30%	.	-25%	.
Cc1ccc(C(=O)CCNc2ccc(F)c(Cl)c2)o1	3%	-4%	16µM*	-2%	16µM*	0%
O=C(CCCCCNc1nc(=S)[nH]c2ccccc12)NCCc1ccc(Cl)cc1	-10%	-4%	?	1%	-7%	-3%
CCCCN(CC)C(=O)CSc1nc2n[nH]c(C)c2c(=N)n1-c1cccc(C)c1	7%	-15%	21µM*	-7%	7.3µM*	7%
CC(=O)c1ccc(-c2c(CCO)sc3ccccc23)cc1	.	1%	?	.	?	.
COc1cccc(CN2CCNC(=O)C2CC(=O)NCCn2cccn2)c1OC (configuration not stated)	4%	-10%	9%	?	-8%	5%
Cc1ccc(C(c2nnnn2Cc2cccs2)N2CCN(Cc3ccc4c(c3)OCO4)CC2)cc1 (configuration not stated)	-11%	-21%	9.2µM*	-12%	7.3µM*	2%
NNC(=O)c1cccn(Cc2cccc(C(F)(F)F)c2)c1=O	39%	-13%	?	?	15µM*	.
Cc1cc2ccccn2c1C(=O)c1ccc([N+](=O)[O-])o1	-29%	-3%	18µM*	-4%	23µM*	10%
O=C(NCCSCc1ccc(Cl)cc1)C1CCN(S(=O)(=O)Cc2ccccc2)CC1	2%	.	-12%	-1%	-27%	3%
Cc1ccc(S(=O)(=O)N2CCN(C(C)C(=O)Nc3ccccc3-c3ccccc3)CC2)cc1 (configuration not stated)	-5%	-15%	16µM*	-12%	?	3%
CCn1cc(CCC(=O)NC(C)c2ccccc2)c2ccccc21 (configuration not stated)	-2%	-6%	-4%	0%	-13%	.

High-throughput results (PubChem)
